# Bioassay records: PubChem BioAssay, National Center for Advancing Translational Sciences (NCATS)
# NS1 inh – inhibitors of influenza NS1 protein function | Potency, µM (top dose mostly 46.1 µM), for inactives: top-dose activity, positive = more growth | hit rate 0.4% among 270,000 | AID 2326; calls by dose curve; further: potency means the concentration at half of the fitted maximal effect; actives are rising curves; nearly all actives have a fitted effect of over 50% in size
#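 Recovery from NS1-induced slow growth read by OD600 in budding yeast switched to galactose assay medium (pH 6.0, -URA) at 1:100 dilution. Compound 23 nl per well; the matching strain lacking NS1 serves as control.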
# Pf growth 48h – inhibits P. falciparum growth in the first generation, 48 h | Potency, µM (doses to about 28.7 µM), for the others: at the highest dose activity change, negative = inhibition, most hits filed as inhibitors | hit rate 5.9% among 310,000 | P. falciparum luciferase growth in erythrocytes, 48 h | AID 504832; further: potency means the concentration at half of the fitted maximal effect; on the % scale 0 is the no-effect control and ±100 the full control effect
#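 Luminescence readout; reporter = integrated firefly luciferase in P. falciparum. RBC culture at 2% hematocrit, 0.1% parasitemia final, 37 C/5% CO2; decreased signal taken as growth inhibition.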
# Sm TGR block – inhibitors of Schistosoma mansoni thioredoxin glutathione reductase | Q962Y6 | purified TGR, DTNB reduction, TNB absorbance 405 nm | Potency, µM (highest dose often 114 µM), for the others: at the top dose activity change, negative = inhibition, hits mostly inhibitors | hit rate 3% among 360,000 | AID 485364; further: potency means the concentration at half of the fitted maximal effect; on the % scale 0 is the no-effect control and ±100 the full control effect; nearly all actives have a fitted effect of over 60% in size
#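 First, TGR (20 nM dispensed) and NADPH were mixed with compound. Second, a 15 min room-temperature incubation followed. Third, further NADPH and then DTNB were added to start the reaction. Finally, TNB absorbance was monitored kinetically.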
# Pf growth 96h – P. falciparum growth inhibition at 96 hours; P. falciparum luciferase reporter growth, 96 h; Potency, µM (series often up to 28.7 µM), inactives show at the top dose activity change, negative = inhibition, usual class: inhibitors; hit rate 6.9% among 320,000; AID 504834; further: potency means the concentration at half of the fitted maximal effect; on the % scale 0 is the no-effect control and ±100 the full control effect
#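 Parasite growth measured via integrated firefly luciferase reporter in P. falciparum. Infected erythrocytes at 2% hematocrit, 0.05% parasitemia final were treated 96 hours at 37 C under 5% CO2, and luminescence was read.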
# Shiga toxin inh – Shiga toxin inhibition. inhibition, % at 38.7 µM. AID 2315. Vero cells, Shiga toxin protein synthesis inhibition reporter. hit rate 9.2% among 290,000; in the data active means inhibition mostly above about 28%, no sharp cut-off; inactive means mostly below about 43%; further: 0% is about no effect
# CHX counter – counter-screen for Shiga toxin inhibitors: cycloheximide protein synthesis inhibition; cell reporter, cycloheximide protein synthesis inhibition counterscreen; max response, %; hit rate 12% among 300,000; in the data active means max response mostly above about 13%, no sharp cut-off; inactive means mostly below about 14%; further: read at 38.3 µM for the half of the compounds with a filed dose; 0% is about no effect
# Numbers without * were called inactive; ? = inconclusive; . = no result shown; [ ] = another dose, or the depositor's remark. The list is not random: actives were taken first. Their share in the collection is about 21%. Unless noted, the call rests on the fitted dose curve; in most records, active means well fitted curve in the direction sought with a large enough effect; inconclusive means small, poorly fitted or top-dose-only effect, or another doubt; inactive means no such curve, though single readings can be large; an effect the other way counts as inactive or inconclusive.
SMILES,NS1 inh,Pf growth 48h,Sm TGR block,Pf growth 96h,Shiga toxin inh,CHX counter
COc1cc(NC(=O)Cn2c(-c3cncs3)nc3ccccc32)cc(OC)c1OC,-142%,2.3µM*,3%,18%,12,11
O=C(NCc1cccc(Cl)c1)c1cnc(N2CCCCC2)c2ccccc12,.,.,-3%,.,.,.
Cn1c(SCc2ccccn2)nnc1-c1ccncc1,1%,-7%,-2%,.,2,30
Cc1nc2cccnc2n1C1CCN(C(=O)Nc2ccccc2C(F)(F)F)CC1,.,.,0%,.,.,.
O=C(Cn1c(O)c(/C=C2\C=Nc3ccccc32)sc1=O)N1CCOCC1,-1%,-3%,.,-6%,18,-2
Cc1c(C=O)c(C=O)c(C)n1Cc1ccccc1,-176%,.,-19%,5.2µM*,-10,-4
COc1ccc(NC(=O)CNC(=O)c2nn(-c3ccc(OC)c(Cl)c3)c(=O)c3ccccc23)c(OC)c1,4%,9.3µM*,-7%,-30%,-7,-3
COCC(=O)Nc1ccc(Br)cc1C,.,12%[5.75 µM],13%,5.9µM*,-3,5
Cc1ccc(-c2c(C(=O)N/N=C/c3ccc(OC(C)C)cc3)nnn2-c2nonc2N)cc1,9%,10µM*,-1%,?,-5,14
COc1ccccc1OCC(=O)N/N=C1\CCCCc2ccccc21,-3%,?,13%,?,19,17*
COc1ccc(/C=N/NC(=O)CSCc2ccc([N+](=O)[O-])cc2)cc1OC,-7%,-25%,8%,59%,-17,2
CC(=O)NC(=S)Nc1cccc2c(C)cc(C)nc12,.,4%,3%,10%,26,-5
COc1ccccc1/C(C)=N/NC(=S)NCc1ccccc1,2%,0%,14%,?,-4,-2
NC(=O)c1ccsc1NC(=O)c1ccc(S(=O)(=O)N2CCCC2)cc1,.,92%,8%,11%,139*,33*
Cc1oc(C(=O)O)cc1COc1ccc2c(C)cc(=O)oc2c1,4%,3%,-14%,2.1µM*,-5,-1
Cc1ccc(C(=O)C(C)Sc2nnc(N)s2)cc1 (stereo not drawn),.,7%,-7%,3%,25,15*
O=C(CSc1cn[nH]n1)Nc1nc2ccccc2s1,8%,47%,-3%,4%,53*,27*
CC(C)CC(=O)Nc1ccc2oc(-c3ccncc3)nc2c1,-12%,114%,8%,?,59*,24*
Cc1noc(C)c1-c1nc(CS(=O)(=O)c2ccc(F)cc2)no1,-2%,73%,-6%,46%,9,4
Cc1cccc(NC(=O)C(=O)NCCCN2CCOCC2)c1,.,3%,-4%,?,25,15
CCC(Nc1ccc(-c2nc(-c3ccccn3)no2)cc1[N+](=O)[O-])c1ccccc1 (stereo not drawn),.,.,0%,.,.,.
COc1cccc(/C=C/C(=O)OCC(=O)Nc2cccc(S(=O)(=O)N3CCCCC3)c2)c1OC,12%,14%,-6%,16%,61*,13
O=C(NCC[C@@H]1C[C@@H]2C=C[C@H]1C2)c1cc(COc2ccc(F)cc2F)on1,-13%,-19%,-10%,?,-2,3
Cc1cc(C)c(NC(=O)c2ccc(CN3CCc4ccccc4C3)cc2)c(C)c1,2%,.,-14%,7.4µM*,-4,7
Cc1ccc(NC(=O)c2cc(-c3ccccc3)n[nH]2)cc1,-11%,77%,-24%,5%,49*,39*
SMILES,NS1 inh,Pf growth 48h,Sm TGR block,Pf growth 96h,Shiga toxin inh,CHX counter
CC(C)(C)NC(=O)CCc1ncc(C(F)(F)F)cc1Cl,.,0%,-9%,9%,27,-1
O=C(COC(=O)c1ccccc1[N+](=O)[O-])Nc1cccnc1Cl,.,-19%,-2%,13%,.,.
CCOc1ccccc1/C=C/c1onc(C)c1S(=O)(=O)N1CCC(C(=O)NC)CC1,9%,?,3%,-24%,-1,-3
CC(=O)Nc1ccc2c(c1)ncn2-c1ccccc1,3%,76%,1%,12%,56*,49*
CCC1(C)Cc2c(sc3c2c(=O)n(-c2ccccc2)c(=O)n3C)CO1 (stereo not drawn),3%,25%,25%,2%,0,1
O=C(Nc1ccc(Cc2ccncc2)cc1)C1CCC(N2C(=O)C3C4C=CC(C4)C3C2=O)CC1 (stereo not drawn),-11%,.,0%,12µM*,16,-2
COc1cccc(CNc2ncnc3ccc(-c4c(C)noc4C)cc23)c1,.,4.1µM*,-2%,5.9µM*,-4,-6
CCCCCCCCCC(=O)Nc1cccnc1,-7%,6%,0%,31%,-11,-2
Cc1ccc(NC(=O)CCn2cnc3ccccc3c2=O)cc1,-2%,3%,.,?,23,13
COC(=O)C1=C(C)N(Cc2ccccc2)C(=NCc2ccccc2)N[C@H]1c1ccccc1,11%,?,-4%,1.7µM*,-3,-1
Cc1cccc(NC(=O)CSc2nc3ccccc3c3nc(CCn4cncc4C)nn23)c1,.,.,-3%,.,.,.
CCCc1cc(=O)[nH]c(NCCc2ccccc2)n1,-1%,?,0%,13µM*,3,-3
COc1ccc(C2=C(Nc3ccccc3)c3ccccc3C2=O)cc1,-8%,1µM*,-2%,-93%,5,8
CCn1c(SCC(N)=O)nnc1-c1ccco1,-4%,11%,-12%,0%,-8,-4
CC1=NN(C(=O)c2ccncc2)C(=O)[C@@H]1N=Nc1ccc2ccccc2c1,-33%,.,.,.,.,.
Cc1ccc(C(=O)Nc2ccc(N3CCN(S(C)(=O)=O)CC3)cc2)cc1C,3%,39%,19%,?,27,10
COc1cc(S(=O)(=O)NCc2ccccc2Cl)ccc1-n1cnnn1,-4%,-12%,23%,271%,-3,-2
CCCCOc1ncnc2c1[nH]c1ccc(F)cc12,-49%,23%,0%,0%,50*,34*
O=C1CC(C(=O)N2CCCc3ccccc32)CN1c1ccc(F)cc1 (stereo not drawn),10%,7%,-1%,?,75*,25*
COc1ccc(NC(=O)c2c(NCc3sccc3C)sc3c2CCCCC3)c(OC)c1,.,.,13µM*,.,.,.
CCn1c(C)nc2cc(C(=O)NNC(=O)c3ccc(C)cc3)ccc21,.,390%,2%,105%,.,.
COc1cccc(C(=O)Nc2ccc3c(c2)C(=O)N(CC2CCCO2)C3=O)c1 (stereo not drawn),-9%,?,3%,-16%,55*,44*
CSCC(=O)N1CCCC(CNC(=O)c2ccccc2Cl)C1 (stereo not drawn),0%,0%,17%,10%,28,15*
O=c1[nH]nc(-c2ccc(F)cc2)cc1-c1ccccc1,1%,-2%,-4%,?,-9,-2
